Test results from PubChem BioAssay (NCI).
Compounds without any hit were thinned out: in the full panel of roughly 83,000, 20% have a hit.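 Interpretation: 100, growth as untreated; towards 0, rising growth inhibition; 0, no net growth; 0 to -100, cell death. Compounds scoring below 10 were considered active.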 A number with no mark means an inactive call. Active and inactive are the calls of the source.

Experiments:
Experiment in all cases: NCI-60 one-dose screen, 48 h (100 = growth as untreated, 0 = no growth, -100 = all killed)
Conditions in all cases: 10 µM unless noted
HCT-15 colon = tested on: HCT-15 colon
HT29 colon = tested on: HT29 colon
SNB-75 CNS = tested on: SNB-75 CNS
SNB-19 CNS = tested on: SNB-19 CNS
U251 CNS = tested on: U251 CNS
PC-3 prostate = tested on: PC-3 prostate
SK-MEL-5 melanoma = tested on: SK-MEL-5 melanoma
UACC-62 melanoma = tested on: UACC-62 melanoma
SK-MEL-28 melanoma = tested on: SK-MEL-28 melanoma
SK-MEL-2 melanoma = tested on: SK-MEL-2 melanoma
EKVX NSCLC = tested on: EKVX NSCLC
SN12C renal = tested on: SN12C renal
UO-31 renal = tested on: UO-31 renal
TK-10 renal = tested on: TK-10 renal
ACHN renal = tested on: ACHN renal
CAKI-1 renal = tested on: CAKI-1 renal
A498 renal = tested on: A498 renal
CCRF-CEM leukemia = tested on: CCRF-CEM leukemia
MOLT-4 leukemia = tested on: MOLT-4 leukemia
LOX IMVI melanoma = tested on: LOX IMVI melanoma

Row | Compound | growth (HCT-15 colon) | growth (HT29 colon) | growth (SNB-75 CNS) | growth (SNB-19 CNS) [%] | growth (U251 CNS) | growth (PC-3 prostate) | growth (SK-MEL-5 melanoma) | growth (UACC-62 melanoma) | growth (SK-MEL-28 melanoma) | growth (SK-MEL-2 melanoma) | growth (EKVX NSCLC) | growth (SN12C renal) | growth (UO-31 renal) | growth (TK-10 renal) | growth (ACHN renal) | growth (CAKI-1 renal) | growth (A498 renal) | growth (CCRF-CEM leukemia) | growth (MOLT-4 leukemia) | growth (LOX IMVI melanoma)
1 | Cc1cc2nc3c4cc(Cl)ccc4n(CCN(C)C)c3nc2cc1C | -25.1% (active) | 1% (active) | 26.3% | 15.4 | 12.3% | 27.2% | 41% | -70.7% (active) | -59.3% (active) | 43.6% | 20.4% | 17.7% | -45% (active) | 19.4% | -10% (active) | -7.17% (active) | 73.9% | 24.6% | 2.26% (active) | –
2 | COc1ccc(-c2n/c(=C\c3c(O)[nH]c4ccc(OC)cc34)cc3c2=Nc2ccccc2-3)cc1 | 0.939% (active) | -47.4% (active) | 30.4% | 38.4 | -79.3% (active) | 75.8% | 18.5% | -56.4% (active) | -89.9% (active) | 96.6% | – | 89.4% | 73.6% | -10.8% (active) | 102% | 103% | 87.2% | – | -35.4% (active) | 27.4%
3 | COc1ccc(C(=O)/C=C/c2cc(-c3cc(OC)c(OC)c(OC)c3)n[nH]2)cc1OC | -16.4% (active) | -71% (active) | 33.2% | 35.2 | -85.5% (active) | 20.3% | 12.3% | 34.1% | -60.6% (active) | 22.6% | – | 5.5% (active) | -84.8% (active) | – | -86.2% (active) | -67% (active) | 4.21% (active) | -18.6% (active) | -1.18% (active) | -96.3% (active)
4 | NC(=O)[C@@H]1CC2CCC1C2 (some centres undefined) | 98.2% | 117% | 85.1% | 111 | 96.3% | 91% | 109% | 110% | 109% | 119% | – | 114% | 99.7% | 120% | 102% | – | – | 37.4% | 102% | 106%
5 | C=C(C)[C@@H]1CC[C@]2(C(=O)O)CC[C@]3(C)[C@H](CC[C@@H]4[C@@]5(C)C/C(=C/c6ccc(OC)cc6)C(=O)C(C)(C)[C@@H]5CC[C@]43C)[C@@H]12 | 5.16% (active) | 16% | 27.2% | 32.3 | 25.4% | 15.5% | 6.21% (active) | 17.1% | 41.3% | 38.1% | 9.53% (active) | 18% | 12.6% | 24.5% | 19.6% | 23.8% | 49.6% | 24% | 15.3% | –
6 | OCCNc1nc(Nc2ccc(Cl)c(Cl)c2)nc2ccccc12 | 26.2% | 9.9% (active) | 61.1% | 55.5 | 34.2% | 18.8% | 34% | 57.1% | 73.6% | 64.1% | – | 37.2% | 47.6% | 50% | 59.7% | – | 47% | 15.7% | 6.93% (active) | 34.1%
7 | CC(C)(C)c1ccc(OP(=S)(N/N=C/c2ccccc2O)Oc2ccc(C(C)(C)C)cc2)cc1 | 69.9% | 69.2% | 66.1% | 81 | 50.4% | 30.1% | 73.5% | 76.5% | 83.3% | – | – | 72.6% | 61% | 74.4% | 87.7% | 62.7% | 89.9% | 68.6% | 43.7% | 67.6%
8 | Nc1nc(N)c2nc3c(nc2n1)CCCCCCCCCC3 | 33.6% | 35.6% | 79.2% | 50.8 | 34.9% | 39.2% | 35% | 43.9% | 90.4% | 77.5% | – | 43.2% | 48.7% | 80.3% | 39.4% | – | 93.6% | 3.44% (active) | 45.3% | 30.8%
9 | Oc1ccccc1/C=N\NC(=S)Nc1ccc(F)cc1 | 21.8% | 39.1% | 43.1% | 36 | 27.7% | 40% | 6.1% (active) | 2.27% (active) | 30.8% | 18.5% | 29.8% | 36.6% | 7.46% (active) | 49.1% | 13.8% | -4.58% (active) | 91.9% | 14% | 7.67% (active) | –
10 | COC(=O)[C@@H]1[C@H]2C[C@H]3c4[nH]c5cc(OC)ccc5c4CCN3C[C@@H]2C[C@H](OC(=O)/C=C/c2ccnc(OC)c2)[C@H]1OC | 71.1% | 75.6% | 53.5% | 86.7 | 78% | 76% | 94.8% | 86.7% | 99.2% | 106% | – | 99.2% | 67.5% | 87.3% | 66.1% | – | 79.4% | 93.7% | 75.9% | 86.5%
11 | COc1cc2[nH]c(C(=O)c3cc(OC)c(OC)c(OC)c3)c(N)c2cc1C#CC1CC1 | 23.1% | 5.53% (active) | -4.88% (active) | 45.1 | 45% | 16.7% | 18.4% | 34.4% | 35.2% | 34.7% | – | 61% | 38.2% | 92.2% | 24.8% | – | -13.4% (active) | 24.9% | 44.5% | 36.1%
12 | COc1ccc(C(=O)c2cc(OC)c(OC)c(OC)c2)cc1/C=C/C(=O)c1cc(OC)c(OC)c(OC)c1 | 64.7% | 82.7% | 65.4% | 92.7 | 86.4% | 86.5% | 86.6% | 70.6% | 91.3% | 116% | – | 96.2% | 66.2% | 140% | 89.3% | – | 96.2% | 60.5% | 88.3% | 79%
13 | Cc1ccc(Sc2sc(-c3ccccc3)nc2[P+](c2ccccc2)(c2ccccc2)c2ccccc2)cc1 | 1.24% (active) | 3.9% (active) | -3.74% (active) | 10.4 | 13.8% | -30.6% (active) | -97.6% (active) | -33.7% (active) | 25.5% | -37.8% (active) | 5.57% (active) | 6% (active) | -39.1% (active) | 14.7% | 6.46% (active) | -14.2% (active) | -43.5% (active) | 7.63% (active) | -48.2% (active) | –
14 | C/C(=N\Nc1cc(C)c2ccccc2n1)c1ccccn1 | 21% | -90.8% (active) | 31.5% | 19.9 | -86.5% (active) | 15.9% | -72.1% (active) | -52% (active) | -93.7% (active) | – | – | 18.2% | -86% (active) | -12.9% (active) | -47.1% (active) | -15.1% (active) | 19.2% | -20.2% (active) | -18.7% (active) | -78.5% (active)
15 | Cc1ccc(Nc2c(C(N)=O)cnc3ccc(S(=O)(=O)Nc4cc(C)on4)cc23)cc1 | 108% | 98.3% | 81% | 94.7 | 95.6% | 86.5% | 99% | 91.8% | 101% | 109% | – | 97.9% | 78.2% | 118% | 89.2% | – | 88.8% | 100% | 101% | 95.8%
16 | c1ccc(C2Cc3ccccc3C2=NC2CCCCC2)cc1 (centres undefined) | 94.9% | 106% | 92.3% | 104 | 97.9% | 84.4% | 103% | 99.6% | 114% | 93.5% | – | 101% | 89.5% | 103% | 97% | – | 97.9% | 94.8% | 102% | 103%
17 | O=C(CI)Nc1ccc(O)c2ccccc12 | -10.1% (active) | 0.99% (active) | 54.2% | 46.1 | -28.4% (active) | 43.3% | -47.7% (active) | -58.7% (active) | 41.5% | -1.68% (active) | – | -34.9% (active) | -28.7% (active) | -34% (active) | 6.99% (active) | – | 95% | -26.7% (active) | -23.6% (active) | -60.6% (active)
